Assay results: article PMC4336329 (PLoS ONE, 2015)
Among all 310,000 compounds or so, about 14,000 (4.5%) showed an effect of 50% or more. The effect is printed as a negative number. The entries come from a sample that favours strong results as a whole.

molecular target: human ether-à-go-go-related gene (hERG) potassium channel (human, UniProt Q12809); assay: primary screen, population patch clamp on CHO cells stably expressing hERG; higher = less effect of the substance
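Note: peak tail current of the secondary pulse compared with the same well before compound.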

Chain of human ether-à-go-go-related gene (hERG) potassium channel (Q12809 whole entry, looked up): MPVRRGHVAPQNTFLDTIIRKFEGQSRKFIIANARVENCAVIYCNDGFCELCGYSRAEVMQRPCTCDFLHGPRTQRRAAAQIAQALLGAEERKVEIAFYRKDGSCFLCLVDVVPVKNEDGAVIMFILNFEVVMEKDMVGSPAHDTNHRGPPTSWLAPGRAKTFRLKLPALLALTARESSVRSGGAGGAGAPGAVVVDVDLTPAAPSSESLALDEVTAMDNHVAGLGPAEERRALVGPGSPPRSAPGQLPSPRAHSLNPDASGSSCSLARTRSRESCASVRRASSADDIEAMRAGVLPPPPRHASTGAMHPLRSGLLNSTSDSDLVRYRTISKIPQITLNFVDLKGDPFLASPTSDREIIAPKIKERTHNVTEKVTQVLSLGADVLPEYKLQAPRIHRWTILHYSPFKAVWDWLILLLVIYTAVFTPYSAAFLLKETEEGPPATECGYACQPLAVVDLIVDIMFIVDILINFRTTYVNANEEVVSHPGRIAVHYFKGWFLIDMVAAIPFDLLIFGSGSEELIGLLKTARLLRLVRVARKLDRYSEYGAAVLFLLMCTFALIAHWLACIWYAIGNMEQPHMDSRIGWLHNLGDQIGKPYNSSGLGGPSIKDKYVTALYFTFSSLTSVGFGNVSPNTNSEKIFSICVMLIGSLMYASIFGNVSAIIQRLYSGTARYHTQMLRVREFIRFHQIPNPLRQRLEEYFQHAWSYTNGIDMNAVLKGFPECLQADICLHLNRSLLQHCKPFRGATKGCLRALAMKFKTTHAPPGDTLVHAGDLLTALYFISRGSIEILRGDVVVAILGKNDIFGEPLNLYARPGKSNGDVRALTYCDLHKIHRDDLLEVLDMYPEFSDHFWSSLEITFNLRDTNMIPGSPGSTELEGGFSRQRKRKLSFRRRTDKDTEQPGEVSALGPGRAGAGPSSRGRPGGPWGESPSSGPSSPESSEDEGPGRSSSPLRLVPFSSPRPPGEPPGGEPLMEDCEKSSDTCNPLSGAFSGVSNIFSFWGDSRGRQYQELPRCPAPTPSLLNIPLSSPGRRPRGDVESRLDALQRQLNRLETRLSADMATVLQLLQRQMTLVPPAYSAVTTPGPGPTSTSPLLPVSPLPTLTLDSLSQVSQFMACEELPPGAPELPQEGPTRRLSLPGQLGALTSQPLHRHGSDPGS

| SMILES | hERG current change (%, negative = inhibition) at 10uM |
| --- | --- |
| Cc1ccc(NC(=O)c2ccccc2N2C(=O)C3C4C=CC(C5CC45)C3C2=O)cc1C (stereo not drawn) | 2.91% |
| CCOC(=O)C1CCN(CCC(=O)Nc2cccc(Cl)c2)CC1 | -67.1% |
| COc1ccc(C(=O)C2CCCN(C(=O)Cn3ccc(C)n3)C2)cc1OC (stereo not drawn) | 19.1% |
| CCOC(=O)C(CC)Sc1nc2c(c(=O)[nH]c(=O)n2C)n1C/C=C(/C)Cl (stereo not drawn) | -82% |
| O=C(CSc1nc2ccccc2s1)Nc1ncccn1 | 13.4% |
| CNC(=O)CN(C)S(=O)(=O)c1ccc(OC)c(Cl)c1 | 6.65% |
| CC1CCN(CCCn2c(=S)[nH]c3ccccc3c2=O)CC1 | -56.9% |
| CC(C)c1nnc(NC(=O)c2cnccn2)s1 | 16.2% |
| COc1ccc(CCNC(=O)C2CC3Cn4c(nc5cc(Cl)c(Cl)cc54)C3N2C)cc1 (stereo not drawn) | -23.5% |
| Cc1ccsc1C(=O)NC1CCCN(Cc2ccc(Cl)cc2)C1 (stereo not drawn) | -56.2% |
| COCCCN(C(=S)Nc1cc(Cl)cc(Cl)c1)C(C)c1ccccn1 (stereo not drawn) | -38.8% |
| Cc1ccc2c(C)c(C(=O)N3CCN(Cc4ccccn4)CC3)oc2c1C | -23.1% |
| Cc1ccc2nc(N3CCN(C(=O)c4cccs4)CC3)c(C#N)cc2c1 | -76.9% |
| CCc1nnc2n1N=C(c1ccc([N+](=O)[O-])cc1)CS2 | -65.5% |
| COc1ccc(C(=O)N/C(=C\c2cn(C)c3ccccc23)C(=O)NCCCN2CCOCC2)cc1 | 4.94% |
| Cc1cc(=O)n2nc(N3CCC(C(=O)NCCc4ccccc4)CC3)sc2n1 | -10.1% |
| CCCCOC(=O)C(C#N)c1nc2ccccc2nc1N1CCN(Cc2ccc3c(c2)OCO3)CC1 (stereo not drawn) | -7.01% |
| Oc1ccc(/C=N/NP(=S)(c2ccccc2)c2ccccc2)cc1 | -3.89% |
| COc1ccc(NC2c3ncccc3C(=O)N2Cc2cccs2)cc1 (stereo not drawn) | -18.4% |
| Cc1ccc(Nc2cc(-n3nc(C)cc3C)ncn2)c(C)c1 | -3.97% |
| COc1ccc(/C=C/C(=O)OCC(=O)c2c(N)n(C)c(=O)n(C)c2=O)cc1 | 5.38% |
| CSc1ccccc1C(=O)NC(C)c1ccc(-n2ccnc2)cc1 (stereo not drawn) | -39.7% |
| COc1cc(Cl)ccc1OCc1cc(C(=O)NC(C)Cc2cccnc2)no1 (stereo not drawn) | -30.7% |
| CCOc1ccc(CNC(=O)CCSCc2ccccc2F)cc1OC | 5.18% |

| SMILES | hERG current change (%, negative = inhibition) at 10uM |
| --- | --- |
| CCN(CC)CC(O)Cn1c(-c2cccc(Cl)c2)nc2cc(C)c(C)cc21 (stereo not drawn) | -62.8% |
| CCn1c(C2CCN(Cc3ccccc3)CC2)n[nH]c1=S | -17.3% |
| CCc1ccc(OCC(=O)NC(=S)Nc2ccc(S(=O)(=O)NC3CCCCC3)cc2)cc1 | 19.9% |
| COc1ccc(C(=O)NC(=S)NC(C)c2ccccc2)cc1 (stereo not drawn) | 21.8% |
| CN(CC(=O)Nc1cccc(C#N)c1)Cc1ccc(Cl)cc1 | -34.1% |
| O=S(=O)(c1ccc(Cl)cc1)N1CCN(C2CCCCCC2)CC1 | -17.3% |
| CCCN(CC(=O)Nc1ccccc1C)C(=O)Cc1c(C)nc2ccccc2c1C | -77.4% |
| CN(C)CCCN(C(=O)c1cccs1)c1nc(-c2ccccc2)cs1 | -72.8% |
| Cc1ccc(C(CCNC(C)c2cccs2)c2ccco2)cc1 (stereo not drawn) | -57.1% |
| COc1ccc(CNC(=O)C2CCN(c3nc(OC)nc(OC)n3)CC2)cc1 | -65.1% |
| CN1CCN(C(=O)c2cc3sc4ccccc4c3s2)CC1 | -15.5% |
| CCN(CC)CCC(c1ccc(N(C)C)cc1)c1c(OC)cc(OC)c2c(-c3ccccc3)cc(=O)oc12 (stereo not drawn) | -24.5% |
| CC(C)C(=O)Nc1ncc2c(n1)CC(c1cccs1)CC2=O (stereo not drawn) | -17.3% |
| O=C(COC(=O)CCC(=O)c1cccs1)NC1CCCCC1 | 1.55% |
| CCCCn1c(SCc2nnc(-c3ccccc3)o2)nc2c1c(=O)n(C)c(=O)n2C | -56% |
| C/C(CC1CC(COCCC(C)C)OC1=O)=N\NC(N)=S (stereo not drawn) | 4.37% |
| O=C(COc1ccc(Cl)cc1)N(Cc1ccccc1)c1ccccn1 | -36% |
| Cc1ccc(C)c(N2CCN(CCCNC(=O)CCn3c(=O)c4cccn4c4cccnc43)CC2)c1 | -70% |
| CCCC(=O)N1CCCC(C(=O)c2cccc(OC(C)C)c2)C1 (stereo not drawn) | 3.64% |
| Cc1ccc(C(=O)OCC(=O)N2CCCC2)cc1 | -2.99% |
| Cc1cc(C)c2c(CCl)cc(=O)oc2c1 | -1.06% |
| CSc1ccccc1NC(=O)CSc1nnc(CNC(=O)c2ccccc2F)n1C | 11.2% |
| CCC(C(=O)NCCc1ccccc1OC)n1nc(C)c2c(C)n(-c3ccccc3)nc2c1=O (stereo not drawn) | -30% |
| COc1ccc(CCN(Cc2ccc(C(C)C)cc2)S(=O)(=O)c2ccc(S(=O)(=O)N(C)C)cc2)cc1OC | -11.1% |

| SMILES | hERG current change (%, negative = inhibition) at 10uM |
| --- | --- |
| CCOC(=O)C1CCCN(C(=O)c2cc(-c3ccc(F)cc3)nc3ccccc23)C1 (stereo not drawn) | -33.8% |
| COc1ccc(-n2c(-c3ccccc3[N+](=O)[O-])nc3ccccc3c2=O)cc1 | -68.7% |
| Cc1sc2ncnc(NCC3(N4CCOCC4)CCCCC3)c2c1C | -71.1% |
| O=C(Nc1nc(-c2ccc(Cl)cc2Cl)cs1)c1ccc(OCC2CCCO2)cc1 (stereo not drawn) | 6.82% |
| O=[N+]([O-])c1ccc(N=NN(CCO)CCO)cc1 | -75.3% |
| Cc1ccc2c(c1)NC(=O)C(CC(=O)NCCCN1CCCC1)O2 (stereo not drawn) | 12.6% |
| O=C1CC(c2ccccc2)SC(N(c2ccccc2)c2ccccc2)=N1 (stereo not drawn) | -0.167% |
| Cc1cc(C)cc(OCC(=O)NC2CCCc3ccccc32)c1 (stereo not drawn) | -1.2% |
| COc1cc(OC)nc(NC(=O)CSc2nc3ccccc3[nH]2)n1 | -1.61% |
| CCOCCCn1c(=NC(=O)c2cccs2)c(C#N)cc2c(=O)n3ccccc3nc21 | -76.9% |
| O=C(c1cccc(C(=O)N2CCN(c3ccccc3F)CC2)c1)N1CCN(c2ccccc2F)CC1 | -2.32% |
| O=C(NCCc1nc2ccccc2[nH]1)c1ccc(Cl)c([N+](=O)[O-])c1 | -56.2% |
| O=C(NCCc1ccccc1)/C(=C\c1ccc([N+](=O)[O-])cc1)NC(=O)c1ccc(Br)cc1 | -37.8% |
| Cc1ccc(CSCC(=O)N(C)CC(=O)Nc2c(Cl)cccc2Cl)cc1 | -9.07% |
| CCc1ccc2nc(N(CCCN(C)C)C(=O)c3ccc(C(=O)c4ccccc4)cc3)sc2c1.Cl | -12.5% |
| CCn1nc(C)c(CN2CCc3c([nH]c4ccccc34)C2C(C)(C)C)c1C (stereo not drawn) | -3.17% |
| CCOc1ccc(S(=O)(=O)/N=C(\N)c2ccccc2)cc1 | -7.03% |
| COCCN(C(=O)CSc1nnc(Nc2ccc(C)cc2)s1)c1c(N)n(CC(C)C)c(=O)[nH]c1=O | -7.66% |
| CC(C)CNC(=O)c1ccccc1NC(=O)CCSc1ccccc1 | -17.6% |
| O=C(Cn1c[n+](CC(=O)c2ccc([N+](=O)[O-])cc2)cn1)c1ccc([N+](=O)[O-])cc1.[Br-] | 21.3% |
| O=C(NCCCNC(=O)c1ccc(Cl)cc1Cl)c1ccccn1 | -2.08% |
| COc1ccc(C(CNC(=O)c2oc3cc(C)c(Cl)cc3c2C)N2CCCCC2)cc1 (stereo not drawn) | 16.3% |
| c1ccc(-c2ncc3ccccn23)cc1 | -3.24% |
| O=[N+]([O-])c1ccc(OCCCCN2CCCCC2)cc1 | -69.4% |

| SMILES | hERG current change (%, negative = inhibition) at 10uM |
| --- | --- |
| c1ccc(-n2nnnc2CN2CCOCC2)cc1 | 14.8% |
| C=CCn1c(SCC(=O)Nc2ccc(OC)cc2)nnc1-c1cnccn1 | -23.1% |
| CCOC(=O)C1=C(c2ccccc2)NC(=S)NC1c1ccc(Cl)cc1 (stereo not drawn) | 0.162% |
| Cc1ccc(Sc2nc3c(c(=O)[nH]c(=O)n3C)n2CCc2ccccc2)cc1 | 5.16% |
| CCC(CC)C(=O)N1CC(=O)Nc2ccc(C)cc2C1c1ccccc1 (stereo not drawn) | -38.1% |
| CCCCCc1ccc(-c2ccc(OC)cc2)nc1 | 19.7% |
| COc1ccc(NC(=O)/C(=C\c2ccccc2)NC(=O)c2ccco2)cc1 | 0.0276% |
| CN(CC(=O)NCc1ccccn1)S(=O)(=O)c1ccc(Cl)cc1 | -12% |
| COc1ccc(C(=O)Nc2ccc(NC(=O)c3cccs3)cc2)cc1[N+](=O)[O-] | 5.49% |
| COc1ccc(C2CC(=O)c3cc(OC)c(OC)cc32)cc1OC (stereo not drawn) | 20.7% |
| CNC(=S)N(CCc1c(C)[nH]c2ccc(OC)cc12)Cc1cccnc1 | 9.25% |
| COc1ccc(CNS(=O)(=O)c2ccc(-c3ccc(=O)[nH]n3)s2)cc1OC | -29.5% |
| C[C@@H](CN1CCC(Cc2ccccc2)CC1)[C@@H](O)c1ccc(O)cc1.Cl | -71.3% |
| O=C(Nc1ccc(N2CCN(C(=O)c3ccco3)CC2)cc1)c1ccco1 | 20.7% |
| COc1ccc(Cl)cc1S(=O)(=O)N1CCCC(C(=O)N2CCOCC2)C1 (stereo not drawn) | -69.4% |
| CC(=O)Nc1ccc(S(=O)(=O)N2CCN(c3nc4ccccc4n3CC(C)C)CC2)cc1 | -30.9% |
| Cc1ccc(NC(=O)CCNC(=O)c2ccccc2Cl)cc1S(=O)(=O)N1CCOCC1 | -8.82% |
| CCCC(=O)Nc1cc(-c2nnc(OC)c3ccccc23)ccc1N1CCCCC1 | -36.3% |
| NC(=O)CCC(=O)N1CCCC(C(=O)c2ccc3c4c(cccc24)CC3)C1 (stereo not drawn) | 2.05% |
| O=C(C1CCCN(S(=O)(=O)c2cccs2)C1)N1CCN(C2CCCCC2)CC1 (stereo not drawn) | -24.6% |
| O=C(CSc1nnc(-c2ccc(O)cc2)n1Cc1ccco1)c1cccs1 | -14.9% |
| CCCOc1ccc(C(C)=O)cc1CSCCC#N | -1.08% |
| CCOC(=O)N1CCN(C(=O)c2ccc(NS(=O)(=O)c3ccc(F)cc3)cc2)CC1 | -1.81% |
| CN(C)CCCN(C(=O)c1ccc(C(=O)c2ccccc2)cc1)c1nc2cc3c(cc2s1)OCCO3.Cl | -50% |
